A short description of experiment [1]: antimalarial activity against Dd2 strain (AID 2302;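 active means growth inhibition above 50% at the single 2 µM test dose, taken to imply half-maximal potency below 2 µM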;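 further: 0% = DMSO untreated growth and 100% = chloroquine plus artemisinin killed control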). To be noted: P. falciparum Dd2 in RBCs, LDH growth readout, 72 h; at 2 µM; stronger effect = higher value.
A short description of experiment [2]: human hepatoma cell viability loss – ATP luminescence, cytotoxicity control for P. falciparum antimalarial project, primary screen (AID 2303;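 active means inhibition above 50%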;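 further: 0% = DMSO wells and 100% = digitonin-killed cells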). To be noted: HepG2 viability, 24-48 h, at 10 µM, stronger effect = higher value.
In experiment [3] the target is L-lactate dehydrogenase (Plasmodium falciparum (isolate CDC / Honduras)) (UniProt Q27743). The experiment can be described thus: PfLDH activity inhibition – cell lysate, 3D7 strain, counter-screen for P. falciparum growth inhibition project (AID 2304).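 Further: 0% = vehicle and 100% = reference inhibitor.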 To be noted: P. falciparum 3D7 crude extract, LDH APAD/NBT absorbance; at 2 µM; stronger effect = higher value. On the technique in general: The purpose of a counterscreen is to sort out artefacts and off-target activity.
L-lactate dehydrogenase (Plasmodium falciparum (isolate CDC / Honduras)), sequence (Q27743 whole entry, looked up): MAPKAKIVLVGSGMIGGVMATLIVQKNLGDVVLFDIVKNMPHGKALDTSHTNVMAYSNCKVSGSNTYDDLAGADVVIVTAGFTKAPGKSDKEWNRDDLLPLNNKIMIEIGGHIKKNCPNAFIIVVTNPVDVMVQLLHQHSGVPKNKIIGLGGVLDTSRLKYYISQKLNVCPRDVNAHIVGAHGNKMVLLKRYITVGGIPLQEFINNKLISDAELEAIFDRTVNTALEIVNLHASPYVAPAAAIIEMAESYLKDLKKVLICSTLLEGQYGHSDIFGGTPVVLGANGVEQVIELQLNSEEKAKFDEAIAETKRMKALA

A short description of experiment [4]: inhibition of 3D7 malaria parasite growth – strain 3D7 (AID 2306).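 Further: 0% = DMSO wells and 100% = chloroquine plus artemisinin control wells.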 To be noted: P. falciparum 3D7 erythrocytic growth, LDH absorbance, 72 h; at 2 µM; stronger effect = higher value.
Experiment [5] concerns the target Calcium-dependent protein kinase 1 (Plasmodium falciparum (isolate 3D7)) (UniProt P62344). Kind of experiment: PfCDPK1 kinase inhibitors, biochemical, TCAMS library (AID 1159585; cut-off not given, nearly all actives have IC50 up to about 0.98 µM;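 further: inhibitors leave more ATP so luminescence rises with inhibition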). To be noted: recombinant PfCDPK1, Kinase-Glo ATP depletion luminescence.
The target in experiment [6] is Plasmodium falciparum protein kinase 6 (PK6, PF3D7_1337100) (UniProt Q8IDW1). Kind of experiment: PfPK6 kinase inhibitors, biochemical, TCAMS library (AID 1159586). To be noted: recombinant PfPK6, Kinase-Glo ATP depletion luminescence.
Plasmodium falciparum protein kinase 6 (PK6, PF3D7_1337100), sequence (Q8IDW1 1-305): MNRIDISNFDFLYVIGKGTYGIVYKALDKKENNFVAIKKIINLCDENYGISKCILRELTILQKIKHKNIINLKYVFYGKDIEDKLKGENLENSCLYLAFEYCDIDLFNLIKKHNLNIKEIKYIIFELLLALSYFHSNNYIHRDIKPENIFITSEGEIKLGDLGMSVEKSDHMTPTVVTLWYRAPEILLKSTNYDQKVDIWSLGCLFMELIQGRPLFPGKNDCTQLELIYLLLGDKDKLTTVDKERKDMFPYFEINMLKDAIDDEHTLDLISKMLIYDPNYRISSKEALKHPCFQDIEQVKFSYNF
Experiment [7] deals with Protein kinase 7 (PK7), Plasmodium falciparum 3D7 (PF3D7_0213400) (UniProt Q7YTF7). Kind of experiment: inhibition of Plasmodium PK7 catalytic activity – biochemical, TCAMS antimalarial set, Kinase-Glo luminescence (AID 1159587). To be noted: recombinant PfPK7, Kinase-Glo ATP depletion luminescence. A general note: Kinase-Glo reads ATP consumption through a luciferase reaction.
Protein kinase 7 (PK7), Plasmodium falciparum 3D7 (PF3D7_0213400), sequence (Q7YTF7 1-343): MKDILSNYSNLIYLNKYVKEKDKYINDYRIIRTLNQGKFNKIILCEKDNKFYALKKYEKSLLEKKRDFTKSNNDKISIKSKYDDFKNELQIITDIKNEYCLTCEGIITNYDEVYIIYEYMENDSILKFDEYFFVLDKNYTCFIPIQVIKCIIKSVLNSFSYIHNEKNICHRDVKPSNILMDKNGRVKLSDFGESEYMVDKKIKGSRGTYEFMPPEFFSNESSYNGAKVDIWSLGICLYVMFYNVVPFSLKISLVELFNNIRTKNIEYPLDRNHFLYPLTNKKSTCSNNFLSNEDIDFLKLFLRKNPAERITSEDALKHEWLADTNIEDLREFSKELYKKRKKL

The target of experiment [8] is Calcium-dependent protein kinase 4 (Plasmodium falciparum (isolate 3D7)) (UniProt Q8IBS5). Kind of experiment: PfCDPK4 kinase inhibitors, biochemical, TCAMS library (AID 1159588; cut-off not given, nearly all actives have IC50 up to about 0.91 µM). To be noted: recombinant PfCDPK4, Kinase-Glo ATP depletion luminescence.
Calcium-dependent protein kinase 4 (Plasmodium falciparum (isolate 3D7)), sequence (Q8IBS5 whole entry, looked up): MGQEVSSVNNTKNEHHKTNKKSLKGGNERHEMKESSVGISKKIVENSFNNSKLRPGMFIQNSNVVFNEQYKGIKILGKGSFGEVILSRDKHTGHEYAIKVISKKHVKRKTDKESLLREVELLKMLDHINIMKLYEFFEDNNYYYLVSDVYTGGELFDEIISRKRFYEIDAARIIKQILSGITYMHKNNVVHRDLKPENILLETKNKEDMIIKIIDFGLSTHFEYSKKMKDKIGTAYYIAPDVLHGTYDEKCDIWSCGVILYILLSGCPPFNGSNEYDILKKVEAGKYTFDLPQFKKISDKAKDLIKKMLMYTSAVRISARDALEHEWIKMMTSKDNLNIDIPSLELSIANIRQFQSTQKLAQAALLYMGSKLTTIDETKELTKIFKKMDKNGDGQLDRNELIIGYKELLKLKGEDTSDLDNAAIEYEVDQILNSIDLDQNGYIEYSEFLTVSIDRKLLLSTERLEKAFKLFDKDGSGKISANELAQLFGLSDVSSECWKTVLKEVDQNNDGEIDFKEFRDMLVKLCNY

The term inhibition denotes the change of the read-out against control, counted positive when it falls.

Structures are written as SMILES. Unmarked numbers belong to inactive results. For some of these results: Potency and affinity values are given separately. Active and inactive are the calls of the source. Unless noted, how the calls were made is not given here.

Calcium-dependent protein kinase 1 (Plasmodium falciparum (isolate 3D7)), sequence (P62344 whole entry, looked up): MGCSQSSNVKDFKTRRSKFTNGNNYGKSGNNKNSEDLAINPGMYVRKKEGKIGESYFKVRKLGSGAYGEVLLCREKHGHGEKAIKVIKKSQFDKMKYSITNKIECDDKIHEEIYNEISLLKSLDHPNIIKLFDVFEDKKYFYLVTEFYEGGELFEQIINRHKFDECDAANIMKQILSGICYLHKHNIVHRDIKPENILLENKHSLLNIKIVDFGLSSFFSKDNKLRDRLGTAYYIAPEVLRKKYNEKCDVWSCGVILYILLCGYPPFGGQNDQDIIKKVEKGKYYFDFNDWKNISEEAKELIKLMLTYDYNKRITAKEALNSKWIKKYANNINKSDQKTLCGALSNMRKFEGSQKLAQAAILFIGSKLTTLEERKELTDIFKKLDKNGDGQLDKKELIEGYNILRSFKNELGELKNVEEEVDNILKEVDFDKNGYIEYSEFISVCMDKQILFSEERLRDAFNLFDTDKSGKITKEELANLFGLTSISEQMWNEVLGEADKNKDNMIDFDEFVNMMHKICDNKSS

`Fc1ccc2[nH]cc(CCNCc3ccc(-c4cccc(-c5nc6ccccc6[nH]5)c4)cc3)c2c1`: the figures for the growth inhibition in experiment [1] and in experiment [4] were 99% (active) and 100% (active), respectively. In addition, the inhibition in experiment [2] was 69% (active); in experiment [3], -3%. In addition, the result in experiment [5], in experiment [6], in experiment [7] and in experiment [8] was inactive.
With `Cc1cc(C(=O)Nc2ccc3c(ccn3C3CCCN(Cc4ccc(C(F)(F)F)cc4F)CC3)c2)no1` (stereo not given), the growth inhibition in experiment [1] is 95% (active); in experiment [4], 92% (active). In addition, the inhibition was 19% in experiment [2] and -1% in experiment [3]. Moreover, the result in experiment [5], in experiment [6], in experiment [7] and in experiment [8] was inactive.
Turning to `Cc1ccc(NC(=O)c2ccc3ncccc3c2)cc1OC1CCN(Cc2ccsc2)C1` (stereo not given), the figures for the growth inhibition in experiment [1] and in experiment [4] were 49% and 88% (active), respectively. Further, the inhibition is 5% in experiment [2] and -3% in experiment [3]. In addition, the outcome in experiment [5], in experiment [6], in experiment [7] and in experiment [8] was inactive.
Take `Cc1cc(N[C@@H](CC(C)C)C(=O)NCCc2ccccc2)nc(Nc2ccccc2)n1`: the growth inhibition in experiment [1] is 38%; in experiment [4] it was 100% (active). The inhibition in experiment [2] and in experiment [3] was 1% each time. The result in experiment [5], in experiment [6], in experiment [7] and in experiment [8] was inactive.
With `O=C1[C@H]2C(c3ccc(Cl)c(Cl)c3)N3CC(OCc4ccccc4)CC3(C(=O)O)[C@H]2C(=O)N1c1ccc(Br)cc1` (stereo not given in full), the values for the growth inhibition in experiment [1] and in experiment [4] were 86% (active) and 104% (active), respectively. Further, the figures for the inhibition in experiment [2] and in experiment [3] were 14% and 2%, respectively. For the same compound, the outcome in experiment [5], in experiment [6], in experiment [7] and in experiment [8] was inactive.
Take `O=C(Nc1cccc(OC2CCN(Cc3ccccc3)CC2)c1)c1ccc(Cl)c(Cl)c1`: the growth inhibition is 45% in experiment [1] and 101% (active) in experiment [4]. In addition, the inhibition in experiment [2] was 16%; in experiment [3], -4%. The outcome in experiment [5], in experiment [6], in experiment [7] and in experiment [8] was inactive.
On to `CCNc1cc(C(=O)N[C@@H](Cc2ccccc2)[C@H](O)CNCCCc2ccc(OC)cc2)cc(N2CCCC2=O)c1`, for which the values for the growth inhibition in experiment [1] and in experiment [4] were 96% (active) and 99% (active), respectively. The inhibition in experiment [2] is 4%; in experiment [3], 2%. For the same compound, the outcome in experiment [5], in experiment [6], in experiment [7] and in experiment [8] was inactive.
For the compound `Cc1cccc2[nH]c(-c3cccc(-c4cccc(NC(=O)Cc5cnc[nH]5)c4)c3)nc12`, the growth inhibition in experiment [1] is 100% (active); in experiment [4] it was 102% (active). Besides, the inhibition is 32% in experiment [2] and -4% in experiment [3]. The result in experiment [5], in experiment [6], in experiment [7] and in experiment [8] was inactive.
Consider `CCOC(=O)c1ccc(NC(=O)N(Cc2ccc(-c3ccc(CN4CCNCC4)cc3)cc2)Cc2cccnc2)cc1`, for which the growth inhibition is 34% in experiment [1] and 94% (active) in experiment [4]. In addition, the inhibition in experiment [2] was 13%; in experiment [3] it was 2%. Moreover, the result in experiment [5], in experiment [6], in experiment [7] and in experiment [8] was inactive.
With `CCOc1cc(C)ccc1C1CCN(CCCCNC(=O)c2nc(-c3ccc(C(F)(F)F)cc3)[nH]c2C)CC1`, the figures for the growth inhibition in experiment [1] and in experiment [4] were 98% (active) and 100% (active), respectively. In addition, the results for the inhibition in experiment [2] and in experiment [3] were 30% and -5%, respectively. The outcome in experiment [5], in experiment [6], in experiment [7] and in experiment [8] was inactive.
On to `CN1CCN(CCCN(Cc2ccc(-c3cccc(CNCc4ccc5c(c4)OCO5)c3)cc2)C(=O)CCC2CCCC2)CC1`, for which the growth inhibition is 85% (active) in experiment [1] and 92% (active) in experiment [4]. The inhibition in experiment [2] was 24%; in experiment [3], -5%. Besides, the outcome in experiment [5], in experiment [6], in experiment [7] and in experiment [8] was inactive.
`COc1ccc(CN2CCC(CNCCc3c(Cl)cccc3Cl)CC2)cc1`: the growth inhibition in experiment [1] was 69% (active); in experiment [4] it was 98% (active). Besides, the inhibition is 45% in experiment [2] and -11% in experiment [3]. The result in experiment [5], in experiment [6], in experiment [7] and in experiment [8] was inactive.
As for `COc1ccc2nccc([C@@H](O)CN3CCC(NC(=O)c4cccc(-c5cc(C)no5)c4)CC3)c2c1`, the growth inhibition is 89% (active) in experiment [1] and 93% (active) in experiment [4]. In addition, the inhibition is 19% in experiment [2] and 1% in experiment [3]. Moreover, the outcome in experiment [5], in experiment [6], in experiment [7] and in experiment [8] was inactive.
Consider `COc1cc(NC(=O)/C=C/c2cc(F)cc(F)c2F)cc(OCCN2CCC3(CC2)OCCO3)c1`, for which the growth inhibition in experiment [1] is 26%; in experiment [4], 98% (active). For the same compound, the figures for the inhibition in experiment [2] and in experiment [3] were 17% and -3%, respectively. Further, the outcome in experiment [5], in experiment [6], in experiment [7] and in experiment [8] was inactive.
With `Cc1ccccc1C1CCN(C2CCC(NC(=O)/C=C/c3ccc(Cl)cc3)CC2)CC1` (stereo not given), the growth inhibition in experiment [1] is 25%; in experiment [4] it was 99% (active). The results for the inhibition in experiment [2] and in experiment [3] were 78% (active) and 4%, respectively. In addition, the outcome in experiment [5], in experiment [6], in experiment [7] and in experiment [8] was inactive.
`Nc1nccc2ccc(Oc3ccncc3)cc12`: the growth inhibition in experiment [1] is 81% (active); in experiment [4] it was 91% (active). The inhibition in experiment [2] is -3%; in experiment [3] it was -2%. For the same compound, the result in experiment [5], in experiment [6], in experiment [7] and in experiment [8] was inactive.
Consider `CC(=O)c1cc(N2CCCC2)ccc1N`, for which the growth inhibition in experiment [1] and in experiment [4] was 97% (active) in each case. For the same compound, the inhibition in experiment [2] was 1%; in experiment [3], -2%. The result in experiment [5], in experiment [6], in experiment [7] and in experiment [8] was inactive.
On to `CC(=O)Nc1ccc(COc2ccc(Nc3ccnc4cc(-c5ccccn5)ccc34)cc2)cc1`, for which the growth inhibition was 94% (active) in experiment [1] and 99% (active) in experiment [4]. In addition, the inhibition in experiment [2] was 99% (active); in experiment [3], 3%. The outcome in experiment [5], in experiment [6], in experiment [7] and in experiment [8] was inactive.
As to `CCOc1cc(C)ccc1C1CCN(CCCCNC(=O)c2cnc(-c3ccc(C(F)(F)F)cc3)[nH]2)CC1`, the growth inhibition in experiment [1] was 97% (active); in experiment [4], 95% (active). Further, the inhibition was 16% in experiment [2] and 2% in experiment [3]. The result in experiment [5], in experiment [6], in experiment [7] and in experiment [8] was inactive.
Regarding `O=[N+]([O-])c1cccc(CNC2CCN(Cc3ccc(-c4ccccc4)cc3)CC2)c1`, the growth inhibition in experiment [1] is 96% (active); in experiment [4] it was 100% (active). Further, the inhibition in experiment [2] was 25%; in experiment [3], 1%. Besides, the result in experiment [5], in experiment [6], in experiment [7] and in experiment [8] was inactive.
